Test results taken from the supplement of paper PMC12636033.
± gives the standard deviation of the averaged measurements. The full ranking holds about 33,000 sequences; the median of “E-score (rank enrichment, -0.5 to 0.5)” is about -0.0028, and the highest 2% start at about 0.23. For the sample, the highest values were picked, then their nearest neighbours and some sequences at random.

What follows are sequences tested on 2Sb-muMax20 (muMax20 with two 1,3-bis(methyl)benzene Cys staples, A13C/A17C and Q88C/A92C, C-terminal Lys) (assay: PBM 8-mer E-score (E-score (rank enrichment, -0.5 to 0.5)); higher = stronger preferential binding).
Method: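 Protein binding microarray (universal PBM chip covering all 10-mers in fixed probe flanks) with chemically synthesized human Max(13-93) bHLH-LZ analogs (not full-length Max) bearing noncanonical residues (hArg, Tha, Aib, Nle at 65) and aromatic Cys staples. Read-out per 8-mer (and its reverse complement): E-score (rank-based enrichment, -0.5 to 0.5) and Z-score of median probe intensity.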

Sequence	PBM 8-mer E-score
ACTCACAA	0.124 ± 0.028
ATGAATGA	0.181 ± 0.035
AAAGTGCA	0.0798 ± 0.0049
CTAAGTGA	-0.204 ± 0.046
CAATGCTA	0.00426 ± 0.07
ATAACTTA	0.0822 ± 0.028
CAGTCCGC	-0.188 ± 0.055
ATAGCAAC	0.031 ± 0.02
AAGGTATT	0.0792 ± 0.027
CCTACGCG	0.0631 ± 0.019
CACGAGAA	-0.0119 ± 0.064
CTAATTGA	0.053 ± 0.057
ACAGAAAA	0.083 ± 0.044
ATTACAAC	0.1 ± 0.033
AGTCATTG	0.264 ± 0.034
CTCCACTA	0.0307 ± 0.041
AAATCCGA	0.0186 ± 0.034
ATTAATGG	0.0434 ± 0.0092
ACCCCAGA	0.156 ± 0.044
TACCTATA	0.116 ± 0.032
AGTATTCC	0.115 ± 0.061
ATAAGGAC	-0.0224 ± 0.047
TGCGCGAA	0.146 ± 0.011
GCCACTTA	-0.042 ± 0.068
AATATACA	0.264 ± 0.02

Sequence	PBM 8-mer E-score
AACAAGTC	0.232 ± 0.0046
TCTCCCCA	0.164 ± 0.047
AACCCATG	0.106 ± 0.067
GAGCCCGC	-0.24 ± 0.016
CCGGCCCC	-0.0874 ± 0.098
GCTCCGTA	-0.181 ± 0.026
GGGGGATA	0.0584 ± 0.079
ACGCTCTG	-0.0545 ± 0.0079
ATTATAAG	0.205 ± 0.057
ATGCATCA	0.332 ± 0.0056
AGTGGGTC	-0.178 ± 0.017
ATAATGGG	0.238 ± 0.034
AACATTAA	0.0201 ± 0.011
AATCACGT	0.26 ± 0.025
CGACATTC	-0.0236 ± 0.057
CATATGGA	0.0953 ± 0.063
GGGGCTAA	0.0894 ± 0.033
CGCTTGTA	0.123 ± 0.13
GCCGGCCC	-0.162 ± 0.0086
ACTAATAC	0.188 ± 0.061
AGCATGCA	0.3172 ± 0.00083
ACATCATC	0.0415 ± 0.031
ATGTGATG	0.108 ± 0.053
AACGAGTG	-0.131 ± 0.02
CGATAGAA	0.0743 ± 0.02

Sequence	PBM 8-mer E-score
CATGGCAA	-0.0308 ± 0.0076
ATAACCTC	0.175 ± 0.016
ATCGGCCC	0.0612 ± 0.096
CGAACAAG	-0.08043 ± 0.00071
ATTAGGTC	0.0763 ± 0.069
TTAATGAA	0.115 ± 0.088
AATTAGTA	0.281 ± 0.031
CCAATCTC	0.256 ± 0.024
ATGCCGGG	-0.256 ± 0.0027
CGTCCGAA	-0.121 ± 0.017
CAAATTCG	0.000655 ± 0.064
CCTCCGTC	0.0056 ± 0.021
AATCCCCC	-0.219 ± 0.0031
ACAAATTA	0.0394 ± 0.025
ACGGCTTA	0.0267 ± 0.027
ATGTGGAA	0.173 ± 0.015
TATTGGAA	0.0585 ± 0.0063
TCCGGGAA	-0.184 ± 0.07
TATAACCA	0.125 ± 0.024
CAGGAGTC	-0.0911 ± 0.039
CCTAGAGC	-0.0448 ± 0.0096
TAACATAA	0.217 ± 0.058
ATCCCCAA	0.301 ± 0.04
CAGGATAG	0.0195 ± 0.012
ACGAGGGG	0.0607 ± 0.017

Sequence	PBM 8-mer E-score
AGCAGGCT	-0.169 ± 0.016
AAACATAC	0.199 ± 0.015
AGCCTATG	-0.168 ± 0.032
GTACAAAA	0.27 ± 0.0082
GAGCAATC	-0.0835 ± 0.0098
ACGTGAGG	0.0924 ± 0.012
GCCAGTGA	0.0103 ± 0.058
CGATCCAA	-0.286 ± 0.0083
AATGAAGG	0.0344 ± 0.037
GAATAGAC	0.00351 ± 0.056
ATCGGGAG	-0.0438 ± 0.039
AGGGGCCA	0.0356 ± 0.053
ATTCGTCC	0.232 ± 0.032
AGGTGGGA	0.13 ± 0.12
ACATAACA	0.107 ± 0.034
GTTCGCTA	-0.0331 ± 0.033
ACAAAATC	0.0704 ± 0.00074
ACTGTATA	0.236 ± 0.042
CCGCCCCA	0.349 ± 0.038
ACAATCGG	-0.076 ± 0.075
CCTACACC	0.00456 ± 0.037
CCCCACAG	-0.09771 ± 0.00011
AAATAATC	-0.0306 ± 0.048
ATATTATA	0.242 ± 0.052
ACTTAAGT	0.246 ± 0.033

Sequence	PBM 8-mer E-score
AGACCCCC	-0.382 ± 0.044
ACCCAAAG	0.0519 ± 0.028
ATGGGGGG	-0.078 ± 0.064
ACATGTAG	0.275 ± 0.021
ACATGTCG	0.166 ± 0.058
ATCAAACG	-0.0315 ± 0.075
GCTACCCC	-0.0378 ± 0.075
ACATGTGA	0.308 ± 0.033
TCAGCCGA	-0.258 ± 0.094
ACGTGGGG	0.261 ± 0.045
AAGTTAGC	0.00664 ± 0.0061
AAGTCAGC	-0.0311 ± 0.05
CCATGTAC	-0.0138 ± 0.036
ATAGCAAG	0.157 ± 0.0043
ATATGATA	0.257 ± 0.058
AGTATATG	0.153 ± 0.051
ATGAAGGA	0.0372 ± 0.02
AGTGTTGG	0.043 ± 0.048
CCTGTTAC	0.274 ± 0.049
CACACCAC	0.0993 ± 0.072
ACCAAAGT	-0.131 ± 0.004
CCACTTAA	0.0781 ± 0.04
ATCCCCCA	-0.171 ± 0.032
ACATGGGA	0.0654 ± 0.083
ATAGATAC	0.239 ± 0.02

Sequence	PBM 8-mer E-score
CGCGACCG	-0.221 ± 0.029
AGTGGGAT	0.293 ± 0.031
TATACAAA	0.176 ± 0.037
GCATGATA	0.214 ± 0.029
AATTATTC	0.0609 ± 0.0053
AATGAAGT	0.238 ± 0.026
CAGCGCGA	-0.0207 ± 0.052
ACACATGA	-0.0128 ± 0.068
TTATGAAA	-0.0227 ± 0.036
GATTCATA	0.178 ± 0.02
ATCAATTG	0.257 ± 0.0066
CCGGTATC	-0.171 ± 0.092
CTTCTTGC	-0.076 ± 0.029
ATATTAAC	0.22 ± 0.076
ATATATCC	0.24 ± 0.015
AGCTTCTC	0.245 ± 0.00095
CAAGCATC	-0.0457 ± 0.013
GCCACCGA	-0.191 ± 0.0059
ACCCCCAT	-0.188 ± 0.066
CGCAAACG	-0.0619 ± 0.011
GTGCATTA	0.0825 ± 0.077
TACTGGAA	0.187 ± 0.013
ATTTGTTC	0.15 ± 0.058
GCTGGCTA	-0.249 ± 0.011
TCGAAGAA	0.0801 ± 0.041

Sequence	PBM 8-mer E-score
ACTGGTGC	-0.0379 ± 0.026
AAACCTAT	-0.107 ± 0.033
ACGATAGG	0.245 ± 0.015
ACTTCATA	0.0718 ± 0.0033
ACGTGTAC	0.147 ± 0.019
CCCCCACC	-0.264 ± 0.062
TAGACCCA	0.243 ± 0.021
ATGGCCAT	0.238 ± 0.048
CCGATCGG	-0.289 ± 0.039
CGGGGTAG	0.147 ± 0.071
ATCACGTG	0.4 ± 0.014
CTAAAGCC	0.0237 ± 0.016
GATCAATC	-0.0898 ± 0.043
AAAGCAAC	0.0449 ± 0.04
CGTTATAA	0.129 ± 0.021
CCCTTGAG	0.00432 ± 0.0094
AGTAATAG	0.255 ± 0.043
CCGCCCCG	0.287 ± 0.1
AGCCGCGG	-0.23908 ± 0.00016
ACTTGGGC	0.0763 ± 0.039
GGAAAGCC	-0.00378 ± 0.093
ATTACGAA	-0.000195 ± 0.03
